Test results taken from PubChem BioAssay (EPA / NIEHS).
Values joined by “and” are separate entries in the source; they are usually repeats but may differ in a detail not shown here. Equal entries are not always repeated. Inconclusive results are not listed. More than one record can exist for a structure, and the calls need not agree. Active and inactive are the calls of the source. Rule for the calls, unless noted: active = hit-call score of the fitted dose curve at least 0.9, where 1 is the maximum; inconclusive = response in the unintended direction; inactive = score below 0.9.

Molecular target: Estrogen receptor (Homo sapiens) (UniProt P03372)
Assay: CCTE_Deisenroth_AIME_384WELL_LUC_Inactive: CCTE's 384-well Estrogen Receptor Transactivation Assay without AIME metabolic competence (ERTA luciferase; metabolism negative), Deisenroth Lab (AID 2284038);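 note: VM7Luc4E2 breast cells given medium preincubated 2 h with S9-free microspheres; hits raise estrogen receptor luciferase signal so potencies reflect agonists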
Procedure, shortened: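 Chemicals (10-point series, 0.002 - 200 uM) were incubated 2 hours with alginate-water microsphere lids lacking S9, then the conditioned medium was transferred to VM7Luc4E2 breast cells for 24 hour. Luciferase induction was read by bioluminescence, fitted upward relative to 17beta-estradiol.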

Chain of Estrogen receptor (Homo sapiens) (P03372 whole entry, looked up): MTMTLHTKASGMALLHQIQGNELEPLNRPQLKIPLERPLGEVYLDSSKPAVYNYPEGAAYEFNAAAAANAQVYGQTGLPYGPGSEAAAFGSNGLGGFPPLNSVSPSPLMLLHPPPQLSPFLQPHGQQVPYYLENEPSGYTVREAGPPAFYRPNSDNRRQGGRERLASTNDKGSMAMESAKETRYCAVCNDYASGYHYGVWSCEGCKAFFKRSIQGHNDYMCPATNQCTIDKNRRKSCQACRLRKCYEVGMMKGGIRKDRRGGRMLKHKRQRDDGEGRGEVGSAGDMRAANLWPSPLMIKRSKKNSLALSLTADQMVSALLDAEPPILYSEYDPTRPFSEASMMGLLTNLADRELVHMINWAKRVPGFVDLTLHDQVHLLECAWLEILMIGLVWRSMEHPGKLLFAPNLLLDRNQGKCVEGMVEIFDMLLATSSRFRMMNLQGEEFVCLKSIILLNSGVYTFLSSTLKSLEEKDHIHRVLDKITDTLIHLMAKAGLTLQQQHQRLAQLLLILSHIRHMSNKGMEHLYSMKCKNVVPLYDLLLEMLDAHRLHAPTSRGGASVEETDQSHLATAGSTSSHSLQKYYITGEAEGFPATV

Row | SMILES | outcome
1 | CCCCCCCCCCCC(=O)OCC(O)CO (stereo unspecified) | inactive
2 | CS(=O)(=O)OCCCCOS(C)(=O)=O | inactive
3 | CC(C)CCCCCCc1ccc(OCCOCCO)cc1 | inactive

System: not listed separately
Assay: CCTE_Deisenroth_AIME_384WELL_CTox_Inactive: Cytotoxicity Assessment (CTOX) in CCTE's 384-well Estrogen Receptor Transactivation Assay without AIME metabolic competence (metabolism negative), Deisenroth Lab (AID 2284039);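 note: cell viability via live-cell protease substrate cleaved to fluorescent probe; cells exposed 24 h to medium preincubated 2 h with alginate-water beads without S9; loss of fluorescence signal means loss of viability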
Procedure, shortened: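 Metabolism-negative arm: chemicals (10-point, 0.002 - 200 uM) preincubated 2 h with alginate-water lids, medium moved onto VM7Luc4E2 cells for 24 h. Fluorescent live-cell protease readout; bidirectional curve fit.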

Row | SMILES | AC50 | outcome
4 | Nc1ccc2cc(S(=O)(=O)O)cc(O)c2c1N=Nc1ccccc1C(F)(F)F | 38.2 µM (active) | 
5 | CCCCCCCCSCCO |  | inactive
6 | C=CC(C)(O)CCC=C(C)C (stereo unspecified) |  | inactive
7 | CCCCC(CC)COC(=O)c1ccc(O)cc1 (stereo unspecified) | 61.6 µM (active) | 
8 | COc1ccccc1N=Nc1c(S(=O)(=O)O)cc2cc(S(=O)(=O)O)cc(NC(C)=O)c2c1O | 42.9 µM (active) | 
9 | COCCOCCOCCO |  | inactive
10 | O=[N+]([O-])c1ccc(O)cc1C(F)(F)F | 34.9 µM (active) | 
11 | Clc1ccc(C(c2ccccc2Cl)C(Cl)Cl)cc1 (stereo unspecified) | 152 µM (active) | 
12 | O=P(O)(O)O |  | inactive
13 | O=C(CC(=O)c1ccccc1)c1ccccc1 |  | inactive
14 | O=C1OC(=O)c2c(Cl)c(Cl)c(Cl)c(Cl)c21 |  | inactive
15 | O=C(O)c1ccc(O)cc1 |  | inactive
16 | CCOC(=O)C1OC1c1ccccc1 (stereo unspecified) |  | inactive
17 | CCCCCCC(C)(C)S |  | inactive
18 | Nc1ccccc1[N+](=O)[O-] |  | inactive
19 | C=C(C)[C@@H]1CC=C(C)C(=O)C1 |  | inactive
20 | CCCCCCCCCCCC(=O)OCC(O)CO (stereo unspecified) |  | inactive
21 | CC(C)CCCCCCc1ccc(OCCOCCO)cc1 |  | inactive
22 | Oc1ccc2cc(SSc3ccc4cc(O)ccc4c3)ccc2c1 |  | inactive
23 | CC(C)CC(C)CC(O)CC(C)C (stereo unspecified) |  | inactive
24 | Nc1ccc(N)c2c1C(=O)c1ccccc1C2=O | 28.9 µM (active) | 
25 | CCCCCCCCC=CCCCCCCCC1=NCCN1CCO |  | inactive
26 | CN1C(=O)c2ccccc2C1=O |  | inactive

System: not listed separately
Assay: CCTE_Shafer_MEA_dev_active_electrodes_number: CCTE's Neural Network Formation Assay for Number of Active Electrodes, Shafer Lab (AID 2284040);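 for AC50: potency for loss of active electrodes versus DMSO so lower counts are hits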
Procedure, shortened: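 Rat cortical primary cultures, 1.5 x 10^5 cells/well, PEI-coated MEA, laminin drop. Continuous exposure DIV 0–12; full media/compound change DIV 5, 9. Readout: electrodes with mean firing ≥5 spikes/min; AUC across days; loss vs DMSO.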

Row | SMILES | outcome | AC50
27 | FC(F)(F)COCC(F)(F)F | inactive | 
28 | COCCOCCOCCO | inactive | 
29 | COCCc1ccc(OCC(O)CNC(C)C)cc1 (stereo unspecified) | inactive | 
30 | CN(C)CCOC(C)(c1ccccc1)c1ccccn1 (stereo unspecified) | inactive | 
31 | Oc1c(Cl)cc(Cl)c(Cl)c1Cc1c(O)c(Cl)cc(Cl)c1Cl |  | 1.02 µM (active) and 1.07 µM (active)
32 | CS(=O)(=O)OCCCCOS(C)(=O)=O | inactive | 

Molecular target: Estrogen receptor (Homo sapiens) (UniProt P03372)
Assay: CCTE_Deisenroth_AIME_384WELL_LUC_Shift: CCTE's 384-well Estrogen Receptor Transactivation Assay with AIME metabolic competence data shift (ERTA luciferase; difference in metabolism positive and negative), Deisenroth Lab (AID 2284041; active = hit-call score of the fitted dose curve at least 0.9, where 1 is the maximum; inactive = score below 0.9;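 note: shift is response with S9 minus without S9 so positive means metabolism raised ER signal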)
Procedure, shortened: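 Here, parent compounds undergo 2 h phase I metabolism by PB/BNF-induced rat S9 before 24 h transactivation in VM7Luc4E2 cells; the curve models S9-positive minus S9-negative response over a 10-point series.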

Row | SMILES | outcome
33 | CCCCCCCCCCCC(=O)OCC(O)CO (stereo unspecified) | inactive
34 | CS(=O)(=O)OCCCCOS(C)(=O)=O | inactive
35 | CC(C)CCCCCCc1ccc(OCCOCCO)cc1 | inactive

System: not listed separately
Assay: CCTE_Shafer_MEA_dev_burst_rate: CCTE's Neural Network Formation Assay for Burst Rate, Shafer Lab (AID 2284042; active = hit-call score of the fitted dose curve at least 0.9, where 1 is the maximum; inactive = score below 0.9;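 for AC50: potency for loss of burst rate below DMSO control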)
Procedure, shortened: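 Cells plated, treated day 0; recorded DIV 5, 7, 9, 12; fed and re-treated DIV 5, 9. Endpoint: bursts per recording time, active-electrode well mean, trapezoidal AUC, fitted in decreasing direction against DMSO baseline.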

Row | SMILES | outcome | AC50
36 | FC(F)(F)COCC(F)(F)F | inactive | 
37 | COCCOCCOCCO | inactive | 
38 | COCCc1ccc(OCC(O)CNC(C)C)cc1 (stereo unspecified) | inactive | 
39 | CN(C)CCOC(C)(c1ccccc1)c1ccccn1 (stereo unspecified) | inactive | 
40 | Oc1c(Cl)cc(Cl)c(Cl)c1Cc1c(O)c(Cl)cc(Cl)c1Cl |  | 976 nM (active) and 688 nM (active)
41 | CS(=O)(=O)OCCCCOS(C)(=O)=O | inactive | 

System: not listed separately
Assay: CCTE_Shafer_MEA_dev_bursting_electrodes_number: CCTE's Neural Network Formation Assay for Number of Bursting Electrodes, Shafer Lab (AID 2284043)
Procedure, shortened: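 Primary rat cortical neurons were cultured on PEI-coated 48-well MEA plates (16 electrodes/well) and exposed from plating through day 12, with compound renewed at feeds on DIV 5 and 9. Electrodes bursting ≥1 per 2 min were counted on DIV 5, 7, 9, 12; trapezoidal AUC taken.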

Row | SMILES | outcome | AC50
42 | COCCOCCOCCO | inactive | 
43 | COCCc1ccc(OCC(O)CNC(C)C)cc1 (stereo unspecified) | inactive | 
44 | CN(C)CCOC(C)(c1ccccc1)c1ccccn1 (stereo unspecified) | inactive | 
45 | Oc1c(Cl)cc(Cl)c(Cl)c1Cc1c(O)c(Cl)cc(Cl)c1Cl |  | 919 nM (active) and 769 nM (active)
46 | CS(=O)(=O)OCCCCOS(C)(=O)=O | inactive | 

System: not listed separately
Assay: CCTE_Shafer_MEA_dev_per_burst_interspike_interval: CCTE's Neural Network Formation Assay for Burst Interspike Interval, Shafer Lab (AID 2284044; active = hit-call score of the fitted dose curve at least 0.9, where 1 is the maximum; inactive = score below 0.9;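 note: mean spike spacing inside bursts as AUC over recordings on days 5 7 9 12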;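 for AC50: potency for a decrease of within-burst interspike interval below DMSO level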)
Procedure: CCTE_Shafer_MEA_dev assay is conducted using Axion Biosystems 48 well microelectrode array (MEA) plates and Maestro recording system. Each well of the MEA plate contains a grid of 16 microelectrodes embedded in the culture surface. Electrically active cells, such as neurons, can be cultured over the electrodes, and electrical activity in these cells can be recorded extracellularly. The spontaneous firing of neurons is captured from each electrode on a microsecond timescale providing both temporally and spatially precise data. […] The CCTE_Shafer_MEA_dev assay uses primary cultures of rat cortical neurons. Recordings are made on days post-plating 5, 7, 9 and 12. As these cultures mature over time, neural networks develop functional activity and form cohesive networks in which electrical activity can be highly coordinated. CCTE_Shafer_MEA_dev_per_burst_interspike_interval is 1 of 19 assay components of the CCTE_Shafer_MEA_dev assay. It measures the average time interval between spikes (action potential firings) within a single-electrode burst (temporally-clustered group of spikes) during a recording in a microelectrode array (MEA) using Axion Biosystems Maestro 768 channel amplifier with the AxIS adaptive spike detector. The mean inter-spike interval within bursts is averaged across the actively bursting electrodes to report a well-mean value. To collapse across multiple recordings made on days post-plating 5, 7, 9 and 12, the trapezoidal area-under-the-curve of the component is calculated.Data from the assay component CCTE_Shafer_MEA_dev_per_burst_interspike_interval was analyzed into 1 assay endpoint. This assay endpoint, CCTE_Shafer_MEA_dev_per_burst_interspike_interval, was analyzed in the negative analysis fitting direction relative to DMSO as the negative control and baseline of activity. Using a type of functional reporter, gain or loss-of-signal activity can be used to understand electrical activity.
On the day prior to culture, each well was coated thoroughly with 150 uL of 0.05% polyethyleneimine (PEI, Sigma Cat P3143) in 50 mM HEPES (Sigma Cat H7523) at a pH of 8. The plate was incubated at 37C for one hour. PEI was rinsed out with 500 uL of sterile water three times. Plates were stored at 4C until the day of culture. This culture was plated at a seeding density of 1.5 x 10^5 cells/well on a 48-well MEA plate, prepared as described above. Cells were administered via a 25 uL media/laminin ([…]; Sigma Cat L2020-1MG) drop directly onto the microelectrode array, as adding the cells with the laminin results in better attachment than pre-coating with laminin. After 2 hours, an additional 475 uL of cortical media was added and the cells returned to the incubator. Exposure starts at day 0 of plating and is continued over twelve days of network development until the experiment is terminated. Cells are fed with fresh medium on DIV 5 and 9, following the recordings on those days. The entire volume of media in the well is exchanged and any vehicle or compound treatment is renewed. Complete details are found in OP-NHEERL/ISTD/SBB/TJS/2015-03-r0 (available on request, email shafer.tim@epa.gov). Measurement of the electrical activity is non-invasive, and recordings can be made from the same plate over multiple different days of the culture. In cortical neurons, this allows for the measurement of extracellular action potentials over the period during which networks form in the MEA plate.

Row | SMILES | outcome | AC50
47 | FC(F)(F)COCC(F)(F)F | inactive | 
48 | COCCOCCOCCO | inactive | 
49 | COCCc1ccc(OCC(O)CNC(C)C)cc1 (stereo unspecified) | inactive | 
50 | CN(C)CCOC(C)(c1ccccc1)c1ccccn1 (stereo unspecified) | inactive | 
51 | Oc1c(Cl)cc(Cl)c(Cl)c1Cc1c(O)c(Cl)cc(Cl)c1Cl |  | 2.04 µM (active) and 2.61 µM (active)
52 | CS(=O)(=O)OCCCCOS(C)(=O)=O | inactive | 

System: not listed separately
Assay: CCTE_Shafer_MEA_dev_burst_duration_mean: CCTE's Neural Network Formation Assay for Mean Burst Duration, Shafer Lab (AID 2284045; active = hit-call score of the fitted dose curve at least 0.9, where 1 is the maximum; inactive = score below 0.9;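 for AC50: curve fitted for loss meaning shorter burst duration than DMSO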)
Procedure, shortened: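 Primary rat cortical neurons on PEI-coated 16-electrode MEA wells, exposed from plating through day 12 with compound renewed at DIV 5 and 9; spontaneous activity recorded days 5, 7, 9, 12. Well-mean burst duration collapsed as trapezoidal AUC, fitted for loss versus DMSO.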

Row | SMILES | outcome | AC50
53 | FC(F)(F)COCC(F)(F)F | inactive | 
54 | COCCOCCOCCO | inactive | 
55 | COCCc1ccc(OCC(O)CNC(C)C)cc1 (stereo unspecified) | inactive | 
56 | CN(C)CCOC(C)(c1ccccc1)c1ccccn1 (stereo unspecified) | inactive | 
57 | Oc1c(Cl)cc(Cl)c(Cl)c1Cc1c(O)c(Cl)cc(Cl)c1Cl |  | 1.19 µM (active) and 2.59 µM (active)
58 | CS(=O)(=O)OCCCCOS(C)(=O)=O | inactive | 

System: not listed separately
Assay: CCTE_Shafer_MEA_dev_interburst_interval_mean: CCTE's Neural Network Formation Assay for Mean Interburst Interval, Shafer Lab (AID 2284046; active = hit-call score of the fitted dose curve at least 0.9, where 1 is the maximum; inactive = score below 0.9;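 note: well-mean interburst interval of bursting electrodes as AUC over four recording days; curve fitted for decrease in interburst interval relative to DMSO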)
Procedure, shortened: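 Developing rat cortical networks on 48-well MEAs receive compound from the day of plating. Burst intervals from each active electrode are averaged per well, and AUC over the recording days is fitted in the negative direction against DMSO.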

Row | SMILES | outcome | AC50
59 | FC(F)(F)COCC(F)(F)F | inactive | 
60 | COCCOCCOCCO | inactive | 
61 | COCCc1ccc(OCC(O)CNC(C)C)cc1 (stereo unspecified) | inactive | 
62 | CN(C)CCOC(C)(c1ccccc1)c1ccccn1 (stereo unspecified) | inactive | 
63 | Oc1c(Cl)cc(Cl)c(Cl)c1Cc1c(O)c(Cl)cc(Cl)c1Cl |  | 2.62 µM (active) and 2.86 µM (active)
64 | CS(=O)(=O)OCCCCOS(C)(=O)=O | inactive | 

System: not listed separately
Assay: CCTE_Shafer_MEA_dev_inter_network_spike_interval_mean: CCTE's Neural Network Formation Assay for Mean Inter-network Spike Interval, Shafer Lab (AID 2284047; active = hit-call score of the fitted dose curve at least 0.9, where 1 is the maximum; inactive = score below 0.9;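 for AC50: potency for a decrease in mean inter-network spike interval below DMSO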)
Procedure, shortened: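 Rat cortical cultures, 1.5 x 10^5 cells/well on 48-well MEA plates; continuous exposure days 0–12, medium and compound refreshed DIV 5, 9. Mean time between consecutive network-spike peaks; AUC across DIV 5/7/9/12; DMSO baseline, negative fitting direction.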

Row | SMILES | outcome | AC50
65 | FC(F)(F)COCC(F)(F)F | inactive | 
66 | COCCOCCOCCO | inactive | 
67 | COCCc1ccc(OCC(O)CNC(C)C)cc1 (stereo unspecified) | inactive | 
68 | CN(C)CCOC(C)(c1ccccc1)c1ccccn1 (stereo unspecified) | inactive | 
69 | Oc1c(Cl)cc(Cl)c(Cl)c1Cc1c(O)c(Cl)cc(Cl)c1Cl | inactive | 0.0601 µM (active)
70 | CS(=O)(=O)OCCCCOS(C)(=O)=O | inactive | 
